From PubChem BioAssay (Tox21) come the findings set out here.

“And” between values parts separate entries of the source, which are not always exact repeats. Equal values may be shown once. Results filed as inconclusive are left out. Entries that show only a call come without a potency. Some structures have more than one record in an assay (separate samples or runs), and their calls can disagree. The source made the active and inactive calls. Calls follow the shape of the dose curve; as a rule, active = well fitted inhibition curve with a large enough effect in the signal ratio in the repeat runs (not every such curve was filed as active); inconclusive = weak or mixed curves, or effect the other way; inactive = no such curve, though single readings can be large or run the other way; the % refers to the signal ratio.
Potency is read from the fitted curve at half-maximal effect.

Chain of Glucocorticoid receptor (Homo sapiens) (P04150 whole entry, looked up): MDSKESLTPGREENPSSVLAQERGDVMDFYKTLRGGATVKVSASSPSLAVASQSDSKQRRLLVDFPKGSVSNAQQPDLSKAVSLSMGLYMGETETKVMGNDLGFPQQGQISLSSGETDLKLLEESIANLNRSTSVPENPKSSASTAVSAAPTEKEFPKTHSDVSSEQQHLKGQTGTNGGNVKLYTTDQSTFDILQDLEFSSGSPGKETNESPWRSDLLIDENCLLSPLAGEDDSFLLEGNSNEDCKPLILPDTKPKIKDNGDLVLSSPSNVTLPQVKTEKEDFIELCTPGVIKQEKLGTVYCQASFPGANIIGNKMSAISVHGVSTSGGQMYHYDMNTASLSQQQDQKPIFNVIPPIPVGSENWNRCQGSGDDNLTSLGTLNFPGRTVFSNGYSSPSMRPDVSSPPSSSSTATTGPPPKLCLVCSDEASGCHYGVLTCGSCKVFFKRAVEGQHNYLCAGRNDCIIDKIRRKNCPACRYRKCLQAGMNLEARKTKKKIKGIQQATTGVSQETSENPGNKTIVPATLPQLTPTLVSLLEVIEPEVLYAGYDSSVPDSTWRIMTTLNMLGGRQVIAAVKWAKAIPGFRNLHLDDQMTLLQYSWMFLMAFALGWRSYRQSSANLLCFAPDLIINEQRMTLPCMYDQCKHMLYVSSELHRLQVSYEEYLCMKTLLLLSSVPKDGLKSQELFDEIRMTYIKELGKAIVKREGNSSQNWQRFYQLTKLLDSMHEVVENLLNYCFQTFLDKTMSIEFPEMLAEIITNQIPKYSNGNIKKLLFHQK

In this test the target is Glucocorticoid receptor (Homo sapiens) (UniProt P04150). The test is described as follows: qHTS assay to identify small molecule antagonists of the glucocorticoid receptor (GR) signaling pathway (AID 720692). The settings on record: GR-bla HeLa, beta-lactamase FRET ratio, dexamethasone-stimulated, 18 h; series mostly up to 58.5 µM; activity change, negative = inhibition: at the top concentration. From the text:
U.S. Tox21 Program National Center for Advancing Translational Sciences [NCATS] NIH Chemical Genomics Center [NCGC] U.S. Environmental Protection Agency [EPA] National Institutes of Environmental Health Sciences [NIEHS] National Toxicology Program [NTP] U.S. Food and Drug Administration [FDA] Tox21 Assay Overview: The Glucocorticoid receptor (GR) is one of the members of the nuclear receptor family of ligand-dependent transcription factors. GR plays a critical role in carbohydrate, protein and lipid metabolisms and programmed cell death. CellSensor GR-bla HeLa cell line (Invitrogen) contains a beta-lactamase reporter gene under the control of the glucocorticoid response element stably integrated into HeLa cells, a cervical cancer cell line that expresses glucocorticoid receptor. The activation of the reporter gene under culture conditions can be detected by fluorescence intensity. This cell line has been used to screen the Tox21 10K compound library and to identify the compounds that inhibit the GR signaling.
Tox21 Assay Protocol Summary: The GR-bla HeLa cells were dispensed at 1500 cells/5 ul/well in 1536-well black wall/clear bottom plates using a Multidrop Combi (ThermoFisher Scientific, Waltham, MA) dispenser. After the assay plates were incubated at a 37 C/5% CO2 incubator for 4 hours, 23 nL of compounds dissolved in DMSO, positive controls or DMSO only was transferred to the assay plate by a pintool station (Kalypsys, San Diego, CA), followed by addition of 1 uL of dexamethasone (5 nM, final concentration in the well). The plates were incubated at 37 C for 18 hours. After 1 uL of LiveBLAzerTM B/G FRET substrate was added using a Flying Reagent Dispenser (Aurora Discovery, San Diego, CA), the plates were incubated at room temperature for 2 hours, and fluorescence intensity was measured by an Envision plate reader (PerkinElmer, Shelton, CT).
In the case of `CCNCC`, the “activity change, negative = inhibition” value was 0.16% (inactive). Turning to `CCCCSP(=O)(SCCCC)SCCCC`, the Potency entry is “inactive”.

Take `COC(=O)Nc1nc2ccccc2[nH]1`: the “activity change, negative = inhibition” value is -7.95% (inactive). Turning to `CCCCOC(=O)COC(=O)c1ccccc1C(=O)OCCCC`, the Potency result is “inactive”. The same measure, in the same setting: under `COc1ccc(O)c(C(C)(C)C)c1` stands “inactive”. Same read-out and setting: then `C[C@]12CC[C@H]3[C@@H](CCC4=CC(=O)CC[C@@H]43)[C@@H]1CC[C@@H]2O`, with 3.01 µM (active) and 4.25 µM (active) and 6.85 µM (active). On the same count and under the same terms, under `Cc1ccc([N+](=O)[O-])cc1` stands “inactive”; under `N#Cc1cccnc1`, “inactive”; under `Clc1cccc(Cl)c1`, “inactive”. Regarding `NC(=O)CN1CCCC1=O`, the Potency result was “inactive”. Regarding `CCCCC(C#N)(Cn1cncn1)c1ccc(Cl)cc1` (stereo not given), the “activity change, negative = inhibition” value was -14.6% (inactive). On the same count and under the same terms, then `Cc1ccc(N=CN(C)C=Nc2ccc(C)cc2C)c(C)c1`, with 3.46% (inactive). As for `CCC1(c2ccc(N)cc2)CCC(=O)NC1=O` (stereo not given), the Potency result is “inactive”. Consider `[CH3][Sn]([Cl])([Cl])[Cl]`, for which the “activity change, negative = inhibition” value was -5.18% [at 78.9 µM] (inactive). In the case of `O=P(OCCCl)(OCCCl)OCCCl`, the Potency entry was “inactive”.

On to `CC(C)(c1ccc(OCC2CO2)cc1)c1ccc(OCC2CO2)cc1` (stereo not given), for which the Potency is 49 µM (active).

Regarding `CC(C)(C#N)N=NC(C)(C)C#N`, the Potency entry is “inactive”. The same measure, in the same setting: then `CCCCCCCCCC(CC)c1ccc(S(=O)(=O)O)cc1` (stereo not given), with “inactive”; and `CN(C)c1ccccc1`, with “inactive”. The same measure, in the same setting: under `CC(C)CON=O` stands “inactive”. Turning to `O=NN(c1ccccc1)c1ccccc1`, the “activity change, negative = inhibition” value is 0.213% (inactive).

With `O=C1CCCO1`, the “activity change, negative = inhibition” value was 3.1% (inactive). `CCNc1nc(Cl)nc(NC(C)(C)C#N)n1`: the Potency entry was “inactive”.

For the compound `CCCCOCCOC(C)=O`, the Potency result was “inactive”. `ClC(Cl)(Cl)c1ccccc1`: the Potency entry is “inactive”. Still for that read-out and setting: under `CCOP(=S)(OCC)OP(=S)(OCC)OCC` stands “inactive”. Consider `S=c1[nH]c2ccccc2[nH]1`, for which the “activity change, negative = inhibition” value is -3.76% (inactive). As for `O=[N+]([O-])c1ccc(Nc2ccccc2)cc1`, the Potency is 49.4 µM (active). Still for that read-out and setting: under `CNC(=O)Oc1cccc2c1OC(C)(C)C2` stands “inactive”. On the same count and under the same terms, under `O=C(O)c1nn(Cc2ccc(Cl)cc2Cl)c2ccccc12` stands “inactive and 43.4 µM (active)”; under `Brc1ccc(Br)cc1`, “inactive”.

`COP(=S)(OC)Oc1ccc(S(=O)(=O)N(C)C)cc1`: the Potency result was “inactive”. With `c1ccc(C2CO2)cc1` (stereo not given), the “activity change, negative = inhibition” value is -4.38% [at 78.9 µM] (inactive). For the compound `CCOS(=O)(=O)OCC`, the Potency result was “inactive”. Take `CCCCOCC1CO1` (stereo not given): the Potency entry was “inactive”. Still for that read-out and setting: under `ClC(Cl)(Cl)Br` stands “inactive”; under `CC(C)(c1ccccc1)c1ccc(O)cc1`, 48.6 µM (active) and 54.9 µM (active); under `OCCOCCO`, “inactive”. Take `CC(O)CN(CC(C)O)CC(C)O` (stereo not given): the Potency entry was “inactive”.

With `Oc1ccc(Cl)cc1Cl`, the Potency result is “inactive”.
